Assay results published in PubChem BioAssay (NCATS).
Records with an inconclusive call do not appear. Activity calls are given as the source filed them. Unless noted, calls come from the whole dose curve.

How the values were obtained:
[1] = qHTS for Inhibitors of the Functional Ribonucleoprotein Complex (vRNP) of Lassa (LASV) Arenavirus: LASV Primary Screen - GLuc reporter signal (AID 1347082; calls by dose curve; tested in HEK293 reporter line; note: nearly all actives have a fitted effect of over 60% in size)
[2] = qHTS for Inhibitors of the Functional Ribonucleoprotein Complex (vRNP) of Lassa (LASV) Arenavirus: Viability assay - alamar blue signal for LASV Primary Screen (AID 1347083; calls by dose curve; tested in HEK293 reporter line; note: nearly all actives have a fitted effect of over 80% in size)
[3] = qHTS for Inhibitors of the Functional Ribonucleoprotein Complex (vRNP) of Lymphocytic Choriomeningitis Arenaviruses (LCMV): Viability assay - alamar blue signal for LCMV Primary Screen (AID 1347085; calls by dose curve; tested in HEK293 reporter line; note: nearly all actives have a fitted effect of over 80% in size)
[4] = biological target: Nucleoprotein (Lymphocytic choriomeningitis virus (strain Armstrong)) (UniProt P09992); experiment: qHTS for Inhibitors of the Functional Ribonucleoprotein Complex (vRNP) of Lymphocytic Choriomeningitis Arenaviruses (LCMV): LCMV Primary Screen - GLuc reporter signal (AID 1347086); note: nearly all actives have a fitted effect of over 70% in size
% is set by controls: 0 for no effect and ±100 for the full control effect.
Note: series mostly up to about 57 µM.

Sequence of Nucleoprotein (Lymphocytic choriomeningitis virus (strain Armstrong)) (P09992 whole entry, looked up): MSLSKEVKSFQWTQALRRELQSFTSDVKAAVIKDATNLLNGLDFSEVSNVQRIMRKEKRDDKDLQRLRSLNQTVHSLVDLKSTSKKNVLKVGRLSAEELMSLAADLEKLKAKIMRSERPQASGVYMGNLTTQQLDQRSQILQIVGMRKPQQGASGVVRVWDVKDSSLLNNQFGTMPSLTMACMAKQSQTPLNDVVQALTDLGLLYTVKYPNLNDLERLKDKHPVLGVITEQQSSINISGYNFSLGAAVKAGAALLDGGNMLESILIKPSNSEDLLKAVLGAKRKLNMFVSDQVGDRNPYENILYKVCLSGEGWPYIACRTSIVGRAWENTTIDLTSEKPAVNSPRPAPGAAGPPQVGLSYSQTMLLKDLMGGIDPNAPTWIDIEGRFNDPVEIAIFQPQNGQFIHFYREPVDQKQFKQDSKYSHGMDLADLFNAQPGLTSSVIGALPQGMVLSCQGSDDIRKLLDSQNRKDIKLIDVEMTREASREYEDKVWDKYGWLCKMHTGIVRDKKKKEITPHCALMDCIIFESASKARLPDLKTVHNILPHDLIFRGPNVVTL

CC=CC1=C(C(=O)O)N2C(=O)[C@H](NC(=O)[C@H](N)c3ccc(O)cc3)[C@@H]2SC1
inactive: Potency [1] | Potency [2] | Potency [3] | Potency [4]

COc1c2occc2cc2ccc(=O)oc12
inactive: Potency [1] | Potency [2] | Potency [3] | Potency [4]

OC[C@@H](O)[C@@H](O[C@@H]1O[C@H](CO)[C@H](O)[C@H](O)[C@H]1O)[C@H](O)[C@@H](O)CO
inactive: Potency [1] | Potency [2] | Potency [3] | Potency [4]

OC[C@H]1O[C@@H](Oc2ccc(O)cc2)[C@H](O)[C@@H](O)[C@@H]1O
inactive: Potency [1] | Potency [2] | Potency [3] | Potency [4]

CCN1CCCC1CN (stereo unspecified)
inactive: Potency [1] | Potency [2] | Potency [3] | Potency [4]

C1COC(NC(C2CC2)C2CC2)=N1
inactive: Potency [1] | Potency [2] | Potency [3] | Potency [4]

Cc1cnc(NC(=O)C2=C(O)c3ccccc3S(=O)(=O)N2C)s1
inactive: Potency [1] | Potency [2] | Potency [3] | Potency [4]

O=C(CCN1CCC(c2ccccc2)C1)c1ccc2c(c1)OCCO2 (stereo unspecified)
inactive: Potency [1] | Potency [2] | Potency [3] | Potency [4]

COc1cc(C=O)ccc1O
inactive: Potency [1] | Potency [2] | Potency [3] | Potency [4]

Cc1cc(=O)[nH]c(=S)[nH]1
inactive: Potency [1] | Potency [2] | Potency [3] | Potency [4]

CCn1cc(C(=O)O)c(=O)c2cnc(N3CCCC3)nc21
inactive: activity change, negative = inhibition [1] 2.17% [at 11.5 µM] | activity change, negative = reduced viability [2] 9.34% [at 11.5 µM] | activity change, negative = lower viability [3] 6.9% [at 11.5 µM] | activity change, negative = inhibition [4] 14.6% [at 11.5 µM]

C/C(=N\O)[C@@H](C)NCC(C)(C)CN[C@H](C)/C(C)=N/O
inactive: Potency [1] | Potency [2] | Potency [3] | Potency [4]

O=C(O)[C@H](O)c1ccccc1
inactive: Potency [1] | Potency [2] | Potency [3] | Potency [4]

Cc1cc2nc3c(=O)[nH]c(=O)nc-3n(C[C@H](O)[C@H](O)[C@H](O)CO)c2cc1C
inactive: Potency [1] | Potency [2] | Potency [3] | Potency [4]

CS(=O)(=O)c1ccc([C@@H](O)[C@@H](CO)NC(=O)C(Cl)Cl)cc1
inactive: Potency [1] | Potency [2] | Potency [3] | Potency [4]

NC(=S)N/N=C/c1cccnc1
inactive: Potency [1] | Potency [2] | Potency [3] | Potency [4]

C=CCn1c(=O)n([C@@H]2O[C@H](CO)[C@@H](O)[C@H]2O)c2nc(N)[nH]c(=O)c21
inactive: Potency [1] | Potency [2] | Potency [3] | Potency [4]

COc1ccccc1OCC1CNC(=O)O1 (stereo unspecified)
inactive: Potency [1] | Potency [2] | Potency [3] | Potency [4]

NC(=O)COCCN1CCN(C(c2ccccc2)c2ccc(Cl)cc2)CC1 (stereo unspecified)
inactive: Potency [1] | Potency [2] | Potency [3] | Potency [4]

CC(C)=CCC/C(C)=C/CO
inactive: Potency [1] | Potency [2] | Potency [3] | Potency [4]

O=P(O)(O)OCC(O)CO (stereo unspecified)
inactive: Potency [1] | Potency [2] | Potency [3] | Potency [4]

C=C[C@H]1CN2CC[C@H]1C[C@H]2[C@H](O)c1ccnc2ccc(OC)cc12
inactive: Potency [1] | Potency [2] | Potency [3] | Potency [4]

COc1ccc(C(=O)c2ccccc2)c(O)c1
inactive: Potency [1] | Potency [2] | Potency [3] | Potency [4]

O=P(O)(O)C(O)(Cn1ccnc1)P(=O)(O)O
inactive: Potency [1] | Potency [2] | Potency [3] | Potency [4]

O=C(O)c1ccc[n+]([O-])c1
inactive: Potency [1] | Potency [2] | Potency [3] | Potency [4]

O=C1OC2(c3ccccc31)c1cc(Br)c(O)c(Br)c1Oc1c2cc(Br)c(O)c1Br
inactive: Potency [1] | Potency [2] | Potency [3] | Potency [4]

CC(=O)Oc1cccc2c1C(=O)c1c(OC(C)=O)cc(C(=O)O)cc1C2=O
inactive: Potency [1] | Potency [2] | Potency [3] | Potency [4]

CC(C)=CCC/C(C)=C/CC/C(C)=C/CCC(=O)OC/C=C(\C)CCC=C(C)C
inactive: Potency [1] | Potency [2] | Potency [3] | Potency [4]

CC(=O)CC(c1ccccc1)c1c(O)c2ccccc2oc1=O (stereo unspecified)
inactive: Potency [1] | Potency [2] | Potency [3] | Potency [4]

CC[N+](CC)(CC)CCOc1cccc(OCC[N+](CC)(CC)CC)c1OCC[N+](CC)(CC)CC
inactive: Potency [1] | Potency [2] | Potency [3] | Potency [4]

CC(C)CN(C[C@@H](O)[C@H](Cc1ccccc1)NC(=O)O[C@H]1CO[C@H]2OCC[C@H]21)S(=O)(=O)c1ccc(N)cc1
inactive: Potency [1] | Potency [2] | Potency [3] | Potency [4]

O=C1O[C@H](CO)[C@@H](O)[C@H](O)[C@H]1O
inactive: Potency [1] | Potency [2] | Potency [3] | Potency [4]

CCO[C@H](Cc1ccc(OCCc2ccc(OS(C)(=O)=O)cc2)cc1)C(=O)O
inactive: Potency [1] | Potency [2] | Potency [3] | Potency [4]

CC(=O)OCC(=O)[C@H]1CC[C@H]2[C@@H]3CCC4=CC(=O)CC[C@]4(C)[C@H]3CC[C@]12C
inactive: Potency [1] | Potency [2] | Potency [3] | Potency [4]

N#CSCC(=O)O
inactive: Potency [1] | Potency [2] | Potency [3] | Potency [4]

C#C[C@]1(O)CC[C@H]2[C@@H]3CCc4cc(OC5CCCC5)ccc4[C@H]3CC[C@@]21C
inactive: Potency [1] | Potency [2] | Potency [3] | Potency [4]

C=CCN1C[C@H](C(=O)N(CCCN(C)C)C(=O)NCC)C[C@@H]2c3cccc4[nH]cc(c34)C[C@H]21
inactive: Potency [1] | Potency [2] | Potency [3] | Potency [4]

Cc1ncc(CO)c(C=O)c1O
inactive: Potency [1] | Potency [2] | Potency [3] | Potency [4]

Cc1ncc([N+](=O)[O-])n1CC(O)CCl (stereo unspecified)
inactive: Potency [1] | Potency [2] | Potency [3] | Potency [4]

CN1[C@@H]2CC(OC(=O)[C@H](CO)c3ccccc3)C[C@H]1[C@@H]1O[C@@H]12 (stereo partly specified)
inactive: Potency [1] | Potency [2] | Potency [3] | Potency [4]

CN/C(=C\[N+](=O)[O-])NCCSCc1csc(CN(C)C)n1
inactive: Potency [1] | Potency [2] | Potency [3] | Potency [4]

Cc1nnc(C(C)C)n1C1C[C@H]2CC[C@@H](C1)N2CC[C@H](NC(=O)C1CCC(F)(F)CC1)c1ccccc1 (stereo partly specified)
inactive: Potency [1] | Potency [2] | Potency [3] | Potency [4]

C=CC(N)CCC(=O)O (stereo unspecified)
inactive: Potency [1] | Potency [2] | Potency [3] | Potency [4]

CCC(C)(CN(C)C)OC(=O)c1ccccc1 (stereo unspecified)
inactive: Potency [1] | Potency [2] | Potency [3] | Potency [4]

Cc1cc(-n2nc3ccc(Cl)cc3n2)c(O)c(C(C)(C)C)c1
inactive: Potency [1] | Potency [2] | Potency [3] | Potency [4]

CCc1oc2ccccc2c1C(=O)c1cc(I)c(O)c(I)c1
inactive: Potency [1] | Potency [2] | Potency [3] | Potency [4]

CC(CCc1ccc2c(c1)OCO2)NN (stereo unspecified)
inactive: Potency [1] | Potency [2] | Potency [3] | Potency [4]

Nc1ccn(C[C@@H](CO)OCP(=O)(O)O)c(=O)n1
inactive: Potency [1] | Potency [2] | Potency [3] | Potency [4]

COC(=O)c1cc(Cl)c(NC(C)=O)cc1OC
inactive: Potency [1] | Potency [2] | Potency [3] | Potency [4]
